Publication PMC5540273 (PLoS ONE, 2017)
Read-outs that look alike come from different tables or passages of the source.

Experiments:
Conditions in all cases: n = 1
CSNK1A1 = system: CSNK1A1
CSNK1D = system: CSNK1D
CSNK1E = system: CSNK1E
CSNK1G1 = system: CSNK1G1
CSNK1G2 = system: CSNK1G2
CSNK1G3 = system: CSNK1G3
CSNK2A1 = system: CSNK2A1
CSNK2A2 = system: CSNK2A2
CTK = system: T1, CTK
T1 construct: gene MATK

DAPK1 = system: DAPK1
[1] = concentration: 1 μM, replicates: in singlicate
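Note: KINOMEscan kinase panel screen.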

Compound: O=C1NC(=O)C(N2CCc3ccccc32)=C1c1ccccc1Cl [SB-373598]
- %Inh (CSNK1A1; [1]): 33%
- %Inh (CSNK1D; [1]): 18%
- %Inh (CSNK1E; [1]): 18%
- %Inh (CSNK1G1; [1]): 13%
- %Inh (CSNK1G2; [1]): 9%
- %Inh (CSNK1G3; [1]): 14%
- %Inh (CSNK2A1; [1]): 2%
- %Inh (CSNK2A2; [1]): 15%
- %Inh (CTK; [1]): 0%
- %Inh (DAPK1; [1]): 22%

Compound: C[C@@H]1CCCCN1c1cc(-c2ccc3c(N)n[nH]c3c2)nc(N)n1 [GSK2258759]
- %Inh (CSNK1A1; [1]): 0%
- %Inh (CSNK1D; [1]): 39%
- %Inh (CSNK1E; [1]): 35%
- %Inh (CSNK1G1; [1]): 6%
- %Inh (CSNK1G2; [1]): 0%
- %Inh (CSNK1G3; [1]): 26%
- %Inh (CSNK2A1; [1]): 6%
- %Inh (CSNK2A2; [1]): 76%
- %Inh (CTK; [1]): 0%
- %Inh (DAPK1; [1]): 18%

Compound: Cc1cccc(-c2nc(Nc3cccc(C(N)=O)c3)c3ccccc3n2)n1 [GW876019]
- %Inh (CSNK1A1; [1]): 37%
- %Inh (CSNK1D; [1]): 8%
- %Inh (CSNK1E; [1]): 15%
- %Inh (CSNK1G1; [1]): 0%
- %Inh (CSNK1G2; [1]): 0%
- %Inh (CSNK1G3; [1]): 18%
- %Inh (CSNK2A1; [1]): 30%
- %Inh (CSNK2A2; [1]): 19%
- %Inh (CTK; [1]): 13%
- %Inh (DAPK1; [1]): 15%

Compound: Cc1ccc(NC(=O)Nc2cccc(C(F)(F)F)c2)cc1 [GSK955403]
- %Inh (CSNK1A1; 1 µM): 0%
- %Inh (CSNK1D; 1 µM): 0%
- %Inh (CSNK1E; 1 µM): 0%
- %Inh (CSNK1G1; 1 µM): 0%
- %Inh (CSNK1G2; 1 µM): 1%
- %Inh (CSNK1G3; 1 µM): 0%
- %Inh (CSNK2A1; 1 µM): 1%
- %Inh (CSNK2A2; 1 µM): 0%
- %Inh (CTK; 1 µM): 0%
- %Inh (DAPK1; 1 µM): 18%

Compound: COc1ccc(Nc2nccc(NCCNC(=O)Nc3ccccc3F)n2)cc1 [GSK1379901]
- %Inh (CSNK1A1; [1]): 0%
- %Inh (CSNK1D; [1]): 7%
- %Inh (CSNK1E; [1]): 99.4%
- %Inh (CSNK1G1; [1]): 7%
- %Inh (CSNK1G2; [1]): 0%
- %Inh (CSNK1G3; [1]): 25%
- %Inh (CSNK2A1; [1]): 0%
- %Inh (CSNK2A2; [1]): 2%
- %Inh (CTK; [1]): 0%
- %Inh (DAPK1; [1]): 0%

Compound: COc1cccc(NC(=O)NC2CCN(c3ccnc(Nc4ccc(F)cc4)n3)C2)c1 (centres unmarked) [GSK1379721]
- %Inh (CSNK1A1; [1]): 0%
- %Inh (CSNK1D; [1]): 0%
- %Inh (CSNK1E; [1]): 37%
- %Inh (CSNK1G1; [1]): 9%
- %Inh (CSNK1G2; [1]): 0%
- %Inh (CSNK1G3; [1]): 27%
- %Inh (CSNK2A1; [1]): 0%
- %Inh (CSNK2A2; [1]): 10%
- %Inh (CTK; [1]): 0%
- %Inh (DAPK1; [1]): 10%

Compound: Cn1ccc2ncnc(Oc3cccc(C(=O)Nc4ccccc4)c3)c21
- %Inh (CSNK1A1; [1]): 0%
- %Inh (CSNK1D; [1]): 0%
- %Inh (CSNK1E; [1]): 1%
- %Inh (CSNK1G1; [1]): 0%
- %Inh (CSNK1G2; [1]): 0%
- %Inh (CSNK1G3; [1]): 2%
- %Inh (CSNK2A1; [1]): 25%
- %Inh (CSNK2A2; [1]): 11%
- %Inh (CTK; [1]): 17%
- %Inh (DAPK1; [1]): 20%

Compound: Cc1cccc(-c2nc(Nc3ccc4[nH]ncc4c3)c3ccccc3n2)n1 [GW857175]
- %Inh (CSNK1A1; [1]): 0%
- %Inh (CSNK1D; [1]): 28%
- %Inh (CSNK1E; [1]): 28%
- %Inh (CSNK1G1; [1]): 15%
- %Inh (CSNK1G2; [1]): 0%
- %Inh (CSNK1G3; [1]): 18%
- %Inh (CSNK2A1; [1]): 94%
- %Inh (CTK; [1]): 18%
- %Inh (DAPK1; [1]): 10%

Compound: Cc1ccc(NC(=O)Nc2cc(C(C)(C)C)nn2-c2ccccc2)cc1 [GSK1014915]
- %Inh (CSNK1A1; [1]): 0%
- %Inh (CSNK1D; [1]): 13%
- %Inh (CSNK1E; [1]): 0%
- %Inh (CSNK1G1; [1]): 0%
- %Inh (CSNK1G2; [1]): 0%
- %Inh (CSNK1G3; [1]): 25%
- %Inh (CSNK2A1; [1]): 13%
- %Inh (CSNK2A2; [1]): 0%
- %Inh (CTK; [1]): 18%
- %Inh (DAPK1; [1]): 6%

Compound: CCCc1ccc(S(=O)(=O)NC2CCN(c3ccnc(Nc4ccc(F)cc4)n3)C2)cc1 (centres unmarked) [GSK1379715]
- %Inh (CSNK1A1; [1]): 0%
- %Inh (CSNK1D; [1]): 0%
- %Inh (CSNK1E; [1]): 25%
- %Inh (CSNK1G1; [1]): 2%
- %Inh (CSNK1G2; [1]): 0%
- %Inh (CSNK1G3; [1]): 2%
- %Inh (CSNK2A1; [1]): 0%
- %Inh (CSNK2A2; [1]): 0%
- %Inh (CTK; [1]): 0%
- %Inh (DAPK1; [1]): 0%

Compound: Cc1cc(-c2ccc3c(c2)CC[C@@H](N[C@@H](C)c2ccccc2)C3)cnc1N.Cl [GW412617]
- %Inh (CSNK1A1; [1]): 6%
- %Inh (CSNK1D; [1]): 35%
- %Inh (CSNK1E; [1]): 12%
- %Inh (CSNK1G1; [1]): 11%
- %Inh (CSNK1G2; [1]): 0%
- %Inh (CSNK1G3; [1]): 8%
- %Inh (CSNK2A1; [1]): 2%
- %Inh (CSNK2A2; [1]): 10%
- %Inh (CTK; [1]): 13%
- %Inh (DAPK1; [1]): 10%

Compound: COC(=O)c1c(-c2ccccc2)c2cc(C(=O)O)ccc2c(=O)n1Cc1ccccc1
- %Inh (CSNK1A1; [1]): 0%
- %Inh (CSNK1D; [1]): 7%
- %Inh (CSNK1E; [1]): 0%
- %Inh (CSNK1G1; [1]): 0%
- %Inh (CSNK1G2; [1]): 0%
- %Inh (CSNK1G3; [1]): 0%
- %Inh (CSNK2A1; [1]): 0%
- %Inh (CSNK2A2; [1]): 0%
- %Inh (CTK; [1]): 0%
- %Inh (DAPK1; [1]): 0%

Compound: Fc1cc(Cl)ccc1Nc1ccnc2cc(I)ccc12 [GW551191]
- %Inh (CSNK1A1; [1]): 0%
- %Inh (CSNK1D; [1]): 5%
- %Inh (CSNK1E; [1]): 35%
- %Inh (CSNK1G1; [1]): 4%
- %Inh (CSNK1G2; [1]): 0%
- %Inh (CSNK1G3; [1]): 20%
- %Inh (CSNK2A1; [1]): 0%
- %Inh (CSNK2A2; [1]): 0%
- %Inh (CTK; [1]): 0%
- %Inh (DAPK1; [1]): 19%

Compound: Fc1cc(Cl)ccc1Nc1ccnc2cc(-c3ccc(CN4CCCCC4)o3)ccc12 [GW560116]
- %Inh (CSNK1A1; [1]): 0%
- %Inh (CSNK1D; [1]): 7%
- %Inh (CSNK1E; [1]): 46%
- %Inh (CSNK1G1; [1]): 11%
- %Inh (CSNK1G2; [1]): 0%
- %Inh (CSNK1G3; [1]): 23%
- %Inh (CSNK2A1; [1]): 0%
- %Inh (CSNK2A2; [1]): 94.6%
- %Inh (CTK; [1]): 0%
- %Inh (DAPK1; [1]): 1%

Compound: COc1ccccc1CNC(=O)c1cc(C(=O)c2ccccc2C)c[nH]1 [GSK364507]
- %Inh (CSNK1A1; [1]): 0%
- %Inh (CSNK1D; [1]): 28%
- %Inh (CSNK1E; [1]): 20%
- %Inh (CSNK1G1; [1]): 15%
- %Inh (CSNK1G2; [1]): 0%
- %Inh (CSNK1G3; [1]): 9%
- %Inh (CSNK2A1; [1]): 0%
- %Inh (CSNK2A2; [1]): 100%
- %Inh (CTK; [1]): 0%
- %Inh (DAPK1; [1]): 0%

Compound: Cl.NC(=O)c1cccc(Nc2nccc(Nc3ccc(Oc4cccc(Cl)c4)c(Cl)c3)n2)c1 [GW659008]
- %Inh (CSNK1A1; [1]): 1%
- %Inh (CSNK1D; [1]): 5%
- %Inh (CSNK1E; [1]): 8%
- %Inh (CSNK1G1; [1]): 0%
- %Inh (CSNK1G2; [1]): 0%
- %Inh (CSNK1G3; [1]): 17%
- %Inh (CSNK2A1; [1]): 15%
- %Inh (CSNK2A2; [1]): 19%
- %Inh (CTK; [1]): 2%
- %Inh (DAPK1; [1]): 0%

Compound: Cn1cncc1-c1ccc2ncnc(Nc3ccc(OCc4ccccc4)cc3)c2c1 [GW320571]
- %Inh (CSNK1A1; [1]): 0%
- %Inh (CSNK1D; [1]): 20%
- %Inh (CSNK1E; [1]): 99.4%
- %Inh (CSNK1G1; [1]): 0%
- %Inh (CSNK1G2; [1]): 15%
- %Inh (CSNK1G3; [1]): 19%
- %Inh (CSNK2A1; [1]): 26%
- %Inh (CSNK2A2; [1]): 15%
- %Inh (CTK; [1]): 0%
- %Inh (DAPK1; [1]): 0%

Compound: Cc1cc(NCC(c2ccccc2)c2ccccc2)nc(NCc2ccc(C(F)(F)F)cc2)n1 [GW497681]
- %Inh (CSNK1A1; [1]): 0%
- %Inh (CSNK1D; [1]): 0%
- %Inh (CSNK1E; [1]): 34%
- %Inh (CSNK1G1; [1]): 0%
- %Inh (CSNK1G2; [1]): 0%
- %Inh (CSNK1G3; [1]): 22%
- %Inh (CSNK2A1; [1]): 0%
- %Inh (CSNK2A2; [1]): 0%
- %Inh (CTK; [1]): 0%
- %Inh (DAPK1; [1]): 2%
